Source: article PMC4336329 (PLoS ONE, 2015)
Screen size: about 310,000 compounds; about 14,000 (4.5%) showed an effect of 50% or more. The effect is printed as a negative number. The sample holds strong results, similar compounds and a random draw of the others, so the mix is not that of the screen.

The molecules below were run against human ether-à-go-go-related gene (hERG) potassium channel (human, UniProt Q12809) (assay: primary screen, population patch clamp on CHO cells stably expressing hERG; higher = less effect of the substance).
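Also: peak tail current of the secondary pulse compared with the same well before compound.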

Chain of human ether-à-go-go-related gene (hERG) potassium channel (Q12809 whole entry, looked up): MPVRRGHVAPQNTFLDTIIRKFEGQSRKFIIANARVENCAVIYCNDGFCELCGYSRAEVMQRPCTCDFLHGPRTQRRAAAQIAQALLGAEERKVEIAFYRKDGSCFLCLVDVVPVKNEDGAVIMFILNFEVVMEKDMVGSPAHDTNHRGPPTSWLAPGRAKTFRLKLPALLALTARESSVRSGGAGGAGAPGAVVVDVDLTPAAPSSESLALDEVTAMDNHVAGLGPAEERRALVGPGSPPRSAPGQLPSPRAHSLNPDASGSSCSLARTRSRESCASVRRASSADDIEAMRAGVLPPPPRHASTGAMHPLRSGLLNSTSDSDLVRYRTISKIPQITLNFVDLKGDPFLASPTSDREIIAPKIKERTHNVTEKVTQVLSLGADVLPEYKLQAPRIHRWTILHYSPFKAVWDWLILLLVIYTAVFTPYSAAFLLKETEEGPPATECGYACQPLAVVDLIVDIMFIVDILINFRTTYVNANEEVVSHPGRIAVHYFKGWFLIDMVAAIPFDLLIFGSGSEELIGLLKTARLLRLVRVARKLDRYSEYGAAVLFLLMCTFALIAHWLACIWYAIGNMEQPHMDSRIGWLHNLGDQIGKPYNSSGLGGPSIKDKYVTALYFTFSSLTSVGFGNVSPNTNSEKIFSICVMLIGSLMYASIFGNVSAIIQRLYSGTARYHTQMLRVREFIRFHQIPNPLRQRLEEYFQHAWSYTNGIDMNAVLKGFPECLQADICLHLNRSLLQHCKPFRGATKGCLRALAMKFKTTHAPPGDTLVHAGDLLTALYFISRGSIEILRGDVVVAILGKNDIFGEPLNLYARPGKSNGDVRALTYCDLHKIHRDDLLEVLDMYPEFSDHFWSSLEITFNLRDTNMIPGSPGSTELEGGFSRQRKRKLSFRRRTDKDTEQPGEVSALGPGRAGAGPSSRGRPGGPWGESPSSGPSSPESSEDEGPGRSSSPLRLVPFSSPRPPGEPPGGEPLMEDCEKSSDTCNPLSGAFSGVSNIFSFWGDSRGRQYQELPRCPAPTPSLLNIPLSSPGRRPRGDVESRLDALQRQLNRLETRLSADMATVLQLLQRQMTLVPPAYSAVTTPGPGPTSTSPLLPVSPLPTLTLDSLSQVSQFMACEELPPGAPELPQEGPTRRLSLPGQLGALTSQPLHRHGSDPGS

Structure (SMILES)	hERG current change (%, negative = inhibition) at 10uM [%]
O=C(c1ccccc1)c1c2c(cc3sc4ccccc4[n+]13)-c1cccc3cccc-2c13.[Br-]	-76.8
Cc1c(C)c2ccc(OCC(=O)NC3CCN(Cc4ccccc4)CC3)c(C)c2oc1=O	-42.7
COc1cc(NC(=O)CCc2nnc3ccc(N4CCCC4)nn23)cc(OC)c1OC	6.49
Cc1c(CN2CCC(n3nccc3NC(=O)C3CCOC3)CC2)[nH]c2ccccc12 (centres unmarked)	-30.6
Cc1ccc(-c2noc(-c3ccccc3C(=O)N3CCCC3)n2)cc1	-32.3
Cc1nc2scc(C)n2c(=O)c1S(=O)(=O)N1CCN(c2ccccc2)CC1	-26.3
COc1cccc(N2CCN(CC(=O)NCc3ccccc3)CC2)c1	-5.53
C/C=C(\C)CN1CCN(c2cccc(C)c2C)CC1	-3.49
COc1ccc(N2CCN(C(CNC(=O)OCc3ccccc3)c3ccco3)CC2)cc1 (centres unmarked)	-27.4
O=C(O)c1ccccc1OCCOc1ccccc1	3.63
CCOC(=O)/C=C1\SCC(=O)N1CC(=O)NC(C)C	21.2
CCN(CC(=O)Nc1ccccc1C(F)(F)F)C(=O)CCc1nc2ccccc2c(=O)[nH]1	12.5
COc1ccc(NC(=O)NCCCN2CCc3ccccc3C2)cc1	-69.2
O=C(NCC(O)c1ccc([N+](=O)[O-])cc1)c1cccc(S(=O)(=O)N2CCCC2)c1 (centres unmarked)	-66.8
Cc1ccc(S(=O)(=O)NCC(=O)N(CC2CCCO2)C(C(=O)NC2CCCCC2)C(C)C)cc1 (centres unmarked)	-52.7
NC(=O)C(c1ccc(Cl)cc1)c1ccc(Sc2ccc(Cl)cc2)nn1 (centres unmarked)	-9.96
O=C1N=C(N2CCCC2)S/C1=C\c1ccccc1	15.2
Cc1ccc(S(=O)(=O)N(C)CC(=O)O/N=C(\N)c2cccc([N+](=O)[O-])c2)cc1	-66.8
C=CCn1c2ccccc2c2nnc(SCC(=O)Nc3cc(C)on3)nc21	-8.39
Nc1nc(COC(=O)c2ccc3c(c2)OCCO3)nc(Nc2ccccc2)n1	10.2
CCOC(=O)NNc1nncc2ccccc12.Cl	2.17

Structure (SMILES)	hERG current change (%, negative = inhibition) at 10uM [%]
O=C(CN1CCOCC1)Nc1ccc(N2CCN(c3ccccc3)CC2)c(F)c1	2.59
N#Cc1nc(COc2ccc(Cl)cc2)oc1N1CCN(Cc2ccccc2)CC1	-1.08
O=C(O)c1ccc(COCC(F)(F)C(F)F)o1	16
CC1CCN(c2nc3ccc(C(=O)NCCCN4CCCCC4C)cc3s2)CC1 (centres unmarked)	-59
Nc1c(C(=O)Nc2ccc(F)cc2)sc2nc(-c3ccco3)ccc12	-9.67
CCOC(=O)C1(Cc2ccccc2)CCN(Cc2ccc(C)s2)CC1	-46
Cc1cc(C)cc(OCC(=O)O/N=C(\N)Cc2ccc([N+](=O)[O-])cc2)c1	-2.56
O=C(CSc1nnnn1-c1cccc(F)c1)Nc1nc2ccccc2s1	8.36
COc1ccc(CN2CCCC(N3CCN(c4ccc(OC)cc4)CC3)C2)cc1 (centres unmarked)	-45
COC(=O)C1=C(c2ccccc2OCc2ccccc2)C[C@@H]2CC[C@H]1N2C(=O)NCc1ccc(N(C)C)cc1	10.9
O=C(Nc1ccc(Cl)cc1)C1CCCN(C2=NS(=O)(=O)c3ccccc32)C1 (centres unmarked)	-60
CCCCN(C(=O)CSc1nnnn1C)C1CCS(=O)(=O)C1 (centres unmarked)	-28.1
COC(=O)c1ccc(/C=C2/SC(=S)N(CCCC(=O)Nc3ccccn3)C2=O)cc1	15.4
Cc1c(NC(=O)CSc2n[nH]c(-c3ccccc3)n2)c(=O)n(-c2ccccc2)n1C	3.93
Cc1c(Cl)cccc1NC(=O)NN1CCN(C)CC1	-0.937
CC(=O)c1ccccc1OCC(O)CN1CCN(CCN2C(=O)c3cccc4cccc(c34)C2=O)CC1 (centres unmarked)	-73.3
CCN(CC(=O)NCc1cccs1)C(=O)CCCOc1ccc(C(C)(C)C)cc1	-52.6
O=C(NCCCCc1ccccc1)C12CN(Cc3ccccc3)CC1C(c1ccc([N+](=O)[O-])cc1)=NO2 (centres unmarked)	5.9
COc1cc2c(cc1OC)C(C)N(C(=O)CCN1C(=O)C3C4C=CC(C4)C3C1=O)CC2 (centres unmarked)	16
CC(=O)c1cc(-c2ccccc2)n(CCC(=O)NC2CCCC2)c1C	0.876
Cc1cccn2c(=O)c3cc(C(=O)NCc4ccco4)c(=N)n(C(C)C)c3nc12	-77.6

Structure (SMILES)	hERG current change (%, negative = inhibition) at 10uM [%]
COC(=O)c1ccccc1NC(=O)NC1CCCCC1	5.86
CC(=O)c1ccc(NC(=O)C2CCCN(c3ncnc4c3nc3n4CCCCC3)C2)cc1 (centres unmarked)	-24.1
Cc1cc(C)cc(NC(=S)N2CCN(c3ccc(F)cc3)CC2)c1	-8.95
COCCCNC(=O)CSc1nc2ccccc2c(=O)n1Cc1ccc2c(c1)OCO2	12.4
O=C(COc1ccc([N+](=O)[O-])cc1)N1CCN(c2nnc(-c3ccccc3)c3ccccc23)CC1	-66.5
COc1ccc(C(CNC(=O)c2cccc(NS(=O)(=O)c3ccc(C)c(F)c3)c2)N(C)C)cc1 (centres unmarked)	-62.6
CC(C)(CO)Nc1ccc([N+](=O)[O-])cc1[N+](=O)[O-]	-8.26
Cc1ccc2cc(CN(CCCN(C)C)C(=S)NCc3ccccc3)c(=O)[nH]c2c1C	-50.3
O=c1[nH]nc(N/N=C/c2ccc(Cl)cc2Cl)c(=O)[nH]1	-1.17
CCN(CC)CCCN1CC(O)=C(c2nc3ccccc3s2)C1=N	-34.2
Cc1cc(Cl)ccc1NC(=S)N(CCCN1CCOCC1)Cc1cccs1	-32.2
Cc1ccc(SCCCCN2CCOCC2)cc1.Cl	-24.6
O=C(NCCNC(=O)c1cccnc1)c1ccc(Br)cc1	14.6
c1ccc(N2CCN(c3nc(-c4cccs4)nc4ccccc34)CC2)cc1	-8.84
O=C(COc1ccc2ccccc2c1)N1CCN(C2CCN(Cc3ccccc3)CC2)CC1	-77.7
CCOC(=O)c1ccc(Oc2c(C)oc3cc(OS(C)(=O)=O)ccc3c2=O)cc1	-66
Cc1ccc(NC(=O)CCNC(=O)c2ccc([N+](=O)[O-])cc2)cc1S(=O)(=O)N(C)C	-66.9
COc1cccc(OCCOCCNCCO)c1	-6.7
COc1ccc(Cl)cc1NC(=O)CN1CCC(n2nnc3cc(F)ccc32)CC1	-7.93
O=C(CCCNS(=O)(=O)c1cccc2nsnc12)N1CCCCC1	10.7
CCn1c(NN)nc2sc3c(c2c1=O)CCC3	17.5

Structure (SMILES)	hERG current change (%, negative = inhibition) at 10uM [%]
COc1ccc(CNc2ncc(-c3ccc(Cl)cc3)n2C)c(OC)c1OC.O=C(O)C(=O)O	-47
COc1ccc(S(=O)(=O)N2CCN(c3nc(C)cc(C)n3)CC2)cc1	2.96
Cc1cc(Br)c(S(=O)(=O)NCc2ccncc2)cc1C	7.87
CCCCN(C)CCC(=O)Nc1ccc2c(c1)CCC2.Cl	-7.46
C#CCOCCOCCOCCNc1nc(N2CCN(C(=O)CCCCCCCCCCNC(=O)[C@H](CO)n3cc(CCCSC)nn3)CC2)nc(N2CCN(C(=O)CCCCCCCCCCNC(=O)[C@@H]([C@H](C)O)n3cc(C)nn3)CC2)n1	8.18
COc1ccccc1C(=O)Nc1ccnn1C1CCN(C)CC1	-32.7
C=CCn1c(SCn2nnc3ccccc3c2=O)nc2scc(-c3cccs3)c2c1=O	-5.21
CCOc1ccc(S(=O)(=O)N2CCOCC2)cc1NC(=O)CSC(=S)N1CCCC1	-63
O=C(CN1CCN(C(c2ccccc2)c2ccccc2)CC1)N1CCOCC1.O=C(O)C(=O)O	-22.3
CC1=CC(C)(C)N(C(=O)C(C)N2C(=O)c3ccccc3C2=O)c2ccc(C)cc21 (centres unmarked)	2.88
Cc1cccc(N2CCN(C(=O)COc3cccc4c3OC(C)(C)C4)CC2)c1C	-2.16
Cc1ccc(N2CCN(/N=C/C(Cl)=C/c3ccccc3)CC2)cc1	-5.13
COc1ccccc1C(=O)NC(=O)COC(=O)c1ccc(Cl)cc1[N+](=O)[O-]	21.6
COc1ccc(O)c(C(=O)/C=C/c2cc3ccccc3o2)c1	7.22
O=C(NCCN1CCOCC1)c1cccc(S(=O)(=O)N(Cc2ccccc2)c2ccccc2)c1	-19.3
COc1ccc(N=C2SCC(c3ccc(C)cc3)=NN2CCO)cc1	-9.63
Cc1cc(C(=O)N2CCCC(C(=O)c3cc(F)ccc3F)C2)c(C)o1 (centres unmarked)	-4.31
COC(=O)C1=C(C)N(C)C(=O)NC1c1ccccc1 (centres unmarked)	-5.95
CCS(=O)(=O)Nc1ccc(-c2cc(-c3ccccc3)c3cc(C)ccc3n2)cc1	0.812
O=C(O)c1ccc(Cl)c(S(=O)(=O)N(Cc2ccccc2)c2ccc(F)cc2)c1	13.9
